ChEMBL document CHEMBL3988442, “University of Dundee, Small-Polar-MMV Screening Library” (2021)
Out of some 38,000 compounds screened, about 1,200 (3.2%) showed an effect of 50% or more. The median lay at about -58%. Only a selection was taken, and strong results are over-represented in it overall.

System: Plasmodium falciparum
Assay: Calibr Malaria Delayed Death Assay SOP
Type: functional, organism-based
Set-up: scale not given: in the data most compounds retested in dose-response had high values
Settings: concentration 4.99e-06 (unit not given; other assays of the set use mol/L)

| Compound | Percent Effect |
| --- | --- |
| CN(C)S(=O)(=O)N1CC[C@]2(O)CCN(Cc3cccc(C#N)c3)C[C@@H]2C1 | -65.92% |
| O=c1cc(N2CCCCC2)cnn1CC(O)C(F)(F)F (stereo not given) | -156.3% |
| CCn1nccc1C(=O)NC(Cn1cccn1)C(C)(C)C (stereo not given) | -34.87% |
| CC(NC(=O)c1ccc(Cl)cc1)c1nnc(SCC(=O)O)n1C (stereo not given) | -106.5% |
| CC(C)COC[C@H]1CC[C@H]2[C@H](CCN2C(=O)c2ccncc2F)O1.O=C(O)C(F)(F)F | -129.5% |
| Cc1cc(C[C@@H]2CCC[C@H]2NCc2ccccc2C)on1.O=C(O)CC(O)(CC(=O)O)C(=O)O | 63.44% |
| Cc1nc(C)n(C2CCCN(C(=O)CCCNc3ncccn3)C2)n1 (stereo not given) | -99.16% |
| CO[C@H]1CCN(Cc2ccoc2)C[C@@H]1Cc1ccccc1.O=C(O)C(F)(F)F | 66.03% |
| CSCC(=O)N1CCOC(c2nc(C(C)C)n[nH]2)C1 (stereo not given) | -97.79% |
| CCCC1CCCN(Cc2csc(-c3cnn(C)c3)n2)CC1 (stereo not given) | 52.75% |
| Fc1cccc(N2CCCC3(CN(Cc4cccnc4)CCO3)C2)c1.O=C(O)C(F)(F)F.O=C(O)C(F)(F)F.O=C(O)C(F)(F)F (stereo not given) | 64.23% |
| Cc1ccoc1C(=O)NC1CCN(Cc2ccccc2F)CC1 | -117.1% |
| COc1ccc(C(C)NC(=O)N2CCNC(=O)CC2)cc1F (stereo not given) | -89.17% |
| Clc1ccc(C(CNCc2ccncc2)n2cccn2)cc1 (stereo not given) | -53.83% |
| CN(Cc1cccnc1)[C@@H]1CN(Cc2nccn2C)[C@@H]2CCCO[C@H]12.O=C(O)C(F)(F)F.O=C(O)C(F)(F)F.O=C(O)C(F)(F)F.O=C(O)C(F)(F)F | -14.02% |
| Cc1ccsc1C(O)CNC(=O)Cc1ccc(S(=O)(=O)C(C)C)cc1 (stereo not given) | 0.3509% |
| Cc1ccc(CN(C)C(=O)CN2CCc3ccccc3C2)o1 | -48.11% |
| CN1CCN(C(CNC(=O)c2ccc(Cl)cc2F)c2cccs2)CC1 (stereo not given) | 51.8% |
| COc1cc(-c2cccc3c2OC(CN)C3)ccc1O (stereo not given) | 37.76% |
| Cc1cc(C)c(Cn2cncn2)cc1CN1CCC(CN)C1 (stereo not given) | 68.64% |
| O[C@H]1CC[C@@H](Cc2cc(-c3ccccc3)on2)O[C@@H]1CNCC1CC1 | 37.66% |
| CCc1ccc(CN(CCN(C)C)Cc2ccc(C)s2)nc1 | 91.79% |
| Cn1ccc(C(=O)NCc2ccccc2CN2CCCCC2)cc1=O | -63.4% |
| COc1cccc(CN2CCCCC2CN2CCOCC2)c1F (stereo not given) | 2.016% |
| FC(F)(F)c1cc(-c2cccs2)nc(N2CCN3CCCC3C2)n1 (stereo not given) | -49.64% |
| CCc1ccc(NC(=O)N2C[C@H]3C[C@H](C(=O)NC(C)C)[C@@H](C2)O3)cc1 | 25.32% |
| COCC1CCN(S(=O)(=O)NCC2COc3ccccc3C2)CC1 (stereo not given) | -101% |

| Compound | Percent Effect |
| --- | --- |
| CCC(=O)NCC(CC)Oc1cccc(F)c1 (stereo not given) | -6.3% |
| Cc1cc(N2CCCC(O)(CN(C)C)C2)c2cc3c(cc2n1)OCO3 (stereo not given) | 79.58% |
| COc1ccccc1CCN(C)Cc1nc(N)nc(N(C)C)n1 | 69.03% |
| Cc1nccc(-c2cccc(NCC(=O)N3CCOC(C)C3)c2)n1 (stereo not given) | -139.7% |
| Cc1nn(C)c2nc(N3CCCC3c3nccs3)sc12 (stereo not given) | -63.74% |
| COCC1CC2(CCN(Cc3ccoc3)CC2)CN1Cc1ccccn1 (stereo not given) | 55.13% |
| FC1(F)CCN(c2ccccc2)CC12CCN(c1ncccn1)C2 (stereo not given) | -152.8% |
| c1cc(CN2CCOCC3(CCN(C4CCOCC4)C3)C2)ccn1 (stereo not given) | -42.35% |
| CC(C)(C)C(=O)N1C[C@H](c2ccsc2)[C@H]2CN(Cc3cccs3)CC[C@H]21.Cl | 27.72% |
| Cc1noc(C)c1-c1n[nH]c2c1CN(S(=O)(=O)c1cccs1)CC2 | -28.6% |
| COC(=O)CNCC1(O)CCCN(Cc2cccc(F)c2F)C1=O (stereo not given) | -57.14% |
| CN1CCN(C[C@@H]2OC[C@H]3CN(CCc4ccccc4)CC[C@H]32)CC1.O=C(O)C(F)(F)F.O=C(O)C(F)(F)F.O=C(O)C(F)(F)F | 64.83% |
| O=C(Nc1ccccn1)NC1CCN(c2ccccc2OC(F)F)C1 (stereo not given) | 9.794% |
| CCC(=O)N1CCCC1c1csc(Nc2cnccn2)n1 (stereo not given) | -46.83% |
| Fc1ccc(CN2CCO[C@H]3[C@H](OCC4CCCC4)CC[C@@H]32)cc1.O=C(O)C(F)(F)F | -74.43% |
| COCCN(CC1CC1)c1nc(CCN)nc2ccccc12 | 8.553% |
| CCc1cccc(N2CCC(NC(=O)CCNC(N)=O)CC2)c1 | -70% |
| Cc1ccc(CCNC(=O)Cn2nc(C)n(Cc3ccccc3)c2=O)s1 | -1.162% |
| Cc1nn(C)c(N2CCCN(C)CC2)c1CNC(=O)CC(C)(C)C | -44.23% |
| Cn1cc(CN2CCC3(CC2)CC(Nc2nccs2)CO3)cn1.O=C(O)C(F)(F)F (stereo not given) | -11.64% |
| NCc1ccnc(Oc2ccccc2)c1 | -83.78% |
| COc1ccc(F)c(CN2CC(=O)N(c3ccccc3C)CC2C)c1 (stereo not given) | 6.943% |
| CN(C)c1nc(N2CCCC2)nc2c1CCN(Cc1nccn1C)CC2.O=C(O)C(F)(F)F | 3.003% |
| COc1ccc(C(=O)CCC(=O)NCc2ncc(C)s2)cc1F | -71.69% |
| CCc1nn(C)c(Cl)c1CN1CCCC(c2cc(O)nc(C)n2)C1 (stereo not given) | 11.23% |
| O=C(Cc1ccncc1)N1CCC2(CC1)CC(c1ccccc1)CO2.O=C(O)C(F)(F)F (stereo not given) | -32.94% |
| CCCn1nc2c(cc1=O)CN(Cc1nc(-c3ccoc3)no1)CC2 | -48.33% |

| Compound | Percent Effect |
| --- | --- |
| CC(=O)c1cnc(N(C)Cc2cc(C)cc(C)n2)nc1C | 10.35% |
| Cc1cc(N2CCC(O)CC2)nc(C)n1 | -73.43% |
| CO[C@H]1CN(CC2CCOCC2)[C@@H]2CCCO[C@H]12.O=C(O)C(F)(F)F | -55.37% |
| Cc1c(C(=O)NC2=NCCS2)cnn1-c1ccc(Cl)cc1 | -71.42% |
| Cc1ccc(CN2CCC3(CCCN(S(C)(=O)=O)C3)C2)o1 (stereo not given) | -70.82% |
| NC(=O)NCCC(=O)NCc1cccnc1N1CCc2ccccc2C1 | -76.53% |
| COc1cccc(OC2CN(C(=O)c3c(C)noc3C)C2)c1 | -22.85% |
| COc1cc(C)c(-c2ccc(F)c3c2OC(CN)C3)cc1C (stereo not given) | 83.54% |
| NC(=O)CCNCc1c(Cl)cccc1N1CCCC1 | 65.52% |
| Cl.Cl.O[C@@H]1C[C@@](CNCc2cccc(Cl)c2)(COc2cccnc2)C[C@@H]1O | 34.26% |
| CCc1c(-c2ccccc2)nc2c(c(C)c(C)n2CCN(C)C)c1N | 66.32% |
| CCn1cc(CN2CCC(c3[nH]ncc3S(C)(=O)=O)C2)cn1 (stereo not given) | -50.8% |
| Cc1ccc(CN(CCCO)Cc2nc3ccccc3[nH]2)s1 | -85.6% |
| CC(C)c1nnc(CN2CC(n3cccn3)Cc3ccccc32)o1 (stereo not given) | -227.8% |
| CC1CCCN(CCNC(=O)c2ccn(-c3ccc(F)cc3)n2)C1 (stereo not given) | 48.64% |
| Cc1ccccc1C(Nc1ncnc2c1CCNC2)c1ccccc1 (stereo not given) | 22.99% |
| COc1ccc(CN2CCCC2)cc1Oc1ccc(NC(C)=O)cc1 | -51.76% |
| CC(OCC1CC1)C(=O)NCCC(=O)Nc1ccccn1 (stereo not given) | -13.51% |
| Cc1cccc(-c2ncc(CNC(C)Cc3ncccc3C)cn2)c1 (stereo not given) | -10.25% |
| CN(Cc1ccccn1)C1CC2(CCN(Cc3ccccn3)CC2)C1.O=C(O)C(F)(F)F.O=C(O)C(F)(F)F | -38.28% |
| CN[C@@H](C)C(=O)N(Cc1cccc(C)c1)Cc1ccccc1OC | 83.47% |
| OCC1CCCN(Cc2c(C3CCCC3)[nH]c3ncccc23)C1 (stereo not given) | 11.34% |
| Cc1nn(CCCNC(=O)C2CCN(S(C)(=O)=O)CC2)cc1Cl | -83.52% |
| CNC(=O)CS(=O)(=O)NC1CCC(C)CC1 (stereo not given) | 0.5939% |
| CCN(CC)CCNC(=O)c1ccc(-n2ccc3ccccc32)s1 | 90.12% |
| CCn1cc(-c2cc(C(F)(F)F)nc(NC3CCCC3)n2)c(C)n1 | -77.03% |
| Cc1ccc(-c2cc(C(=O)NCCCc3csc(N)n3)[nH]n2)s1 | 65.08% |

| Compound | Percent Effect |
| --- | --- |
| Cn1ccnc1CN1CCc2ncnc(N3CCCC(C#N)C3)c2CC1 (stereo not given) | -81.1% |
| CCN(C(=O)C1=NN(c2ccccc2)C(=O)CN1)c1ccccc1 | -71.25% |
| CC(C)c1nsc(N2CCC(OCCN3CCOCC3)CC2)n1 | -47.66% |
| COCCN1CCC(c2nc3ccc(NC(C)C)cn3n2)CC1.O=C(O)C(F)(F)F | -58.6% |
| CNc1oc(-c2ccc(S(=O)(=O)N(C)C)o2)nc1C#N | -61.71% |
| Cc1cc(C)cc(C(=O)N2CCCN(CC(N)=O)CC2)c1 | -30.23% |
| O=C1CC(c2ccc3c(c2)OCO3)c2cnn(C3CCCC3)c2N1 (stereo not given) | -69.51% |
| O=C(CC1NC(N2CCc3ccccc32)=NC1=O)Nc1ccc(Cl)cc1 (stereo not given) | -176.9% |
| O=C(NCC1CCOCC1)c1cc(-c2ccc3c(c2)CCO3)n[nH]1 | -4.569% |
| O=C(O)C(F)(F)F.O=C(O)C(F)(F)F.c1cc(CN2CC[C@H]3CO[C@H](CN4CCOCC4)[C@H]3C2)cs1 | -2.124% |
| CN1Cc2cc(F)ccc2N(CC(O)C(F)(F)F)CCC1=O (stereo not given) | 13.79% |
| Cl.Cl.c1csc(N2[C@H](Cn3cncn3)C[C@@H]3CNCC[C@@H]32)n1 | -62.09% |
| COc1ccccc1C1(CNc2ccc(C(=O)N(C)C)cn2)CC1 | -78.51% |
| CCCC(=O)N1CCc2c(CNS(C)(=O)=O)cncc2C1.Cl | -54.25% |
| COc1cccc(CN2CCCC2c2cccc(F)c2)c1OC (stereo not given) | 53.66% |
| CN(CCCOc1ccccc1Cl)C(=O)CN1CCCCCC1=O | -111.3% |
| Cc1ccc2cccc(S(=O)(=O)N(C)CC3CCN(C)C3)c2n1 (stereo not given) | 35.25% |
| CC1c2ncc(CN3CCN(C)CC3)n2CCN1Cc1ccccn1.O=C(O)C(F)(F)F.O=C(O)C(F)(F)F.O=C(O)C(F)(F)F.O=C(O)C(F)(F)F (stereo not given) | -124% |
| O=C(Cc1ccc2c(c1)CCC2)NC1CCN(Cc2ccccc2)CC1 | 27.79% |
| N#Cc1cccc(S(=O)(=O)N2CC(CC(=O)O)c3ccccc32)c1 (stereo not given) | -122.6% |
| Cc1ccc2cccc(S(=O)(=O)N(C)C3CCCN(C)C3)c2n1 (stereo not given) | 32.17% |
| Cc1cc(C)n(CC(C)NC(=O)C2(c3ccc(F)cc3)CC2)n1 (stereo not given) | -52.55% |
| CCC1=NN2C(=N)/C(=C\c3cccn3-c3ccc(Cl)cc3)C(=O)N=C2S1 | 17.01% |
| CC(C)c1n[nH]c(C(=O)Nc2cc[nH]n2)c1Br | -216.8% |
